Data from PubChem BioAssay AID873 (PCMD, 2007).
In all, about 210,000 compounds went through this assay and about 1,300 (0.62%) were called active. The entries come from a sample that favours actives as a whole. Unmarked numbers belong to inactive results.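 The calls were made as follows: active = inhibition of 40% or more; inactive = the rest.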

biological target: Kallikrein-5 (Homo sapiens) (UniProt Q9Y337); test: human KLK5 protease inhibitors, primary screen, biochemical, 1536-well (AID 873); conditions: recombinant hK5, fluorogenic AMC substrate cleavage; at 5 µM; active compounds read high;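 also: 0% = enzyme controls without compound and 100% = no-enzyme blanks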
Sequence (Q9Y337 67-293 limits assumed): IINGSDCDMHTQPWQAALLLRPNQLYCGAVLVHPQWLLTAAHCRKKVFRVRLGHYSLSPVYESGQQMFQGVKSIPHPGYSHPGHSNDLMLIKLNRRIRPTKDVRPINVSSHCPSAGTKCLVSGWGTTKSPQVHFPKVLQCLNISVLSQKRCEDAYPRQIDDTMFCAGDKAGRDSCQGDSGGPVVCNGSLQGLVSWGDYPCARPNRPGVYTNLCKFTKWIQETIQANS

Compound | inhibition
O=C(O)COc1ccccc1/C=C1\C(=O)NC(=O)N(CCC2=CCCCC2)C1=O | 0.1%
O=c1[nH]c(=O)n(Cc2ccccc2)c(O)c1/C=N/Nc1c(F)c(F)c(F)c(F)c1F | 3.18%
CN(C)CC1Oc2ccccc2OC1(O)c1ccccc1 (stereo not given) | -2.65%
CC(C)n1c(=O)c(C=Nc2ccc(Br)cc2)c(O)n(Cc2ccco2)c1=O | 115% (active)
CC(C)c1ccc(-n2c(O)c(/C=N/N3CCOCC3)c(=O)[nH]c2=S)cc1 | -2.01%
